Reference: PubChem BioAssay AID1159580 (chemical genetic matrix, 2015)
Values joined by “and” are separate entries in the source; they are usually repeats but may differ in a detail not shown here. Equal entries are not always repeated. In all, about 5,500 compounds went through this assay and about 2,000 (36%) were called active. Another 18% or so got no clear call; they are omitted. No stated cut-off is given here; in the data, active means normalized growth mostly below about 0.91 (no sharp cut-off); inconclusive means no clear call, values can overlap the other calls; inactive means mostly above about 0.92. Some of the results follow.

Experiment: chemical genetic growth profiling, strain panel (AID 1159580);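 further: tested at 20 µM; growth read once vehicle control cultures reached saturation at 30 °C; 1 = growth at the plate median or of vehicle wells; lower values mean less growth of the strain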
Conditions: S. cerevisiae deletion strains, growth OD

Measured: normalized growth

Cn1cnc([N+](=O)[O-])c1Sc1ncnc2nc[nH]c12
inactive: locus YAL021C, strain ccr4, active compounds read low 1.03 | locus YAL026C, strain drs2, active compounds read low 1.04 | locus YAL030W, strain snc1, active compounds read low 1.02 | locus YAL040C, strain CLN3, active compounds read low 1.01 | locus YBL061C, strain skt5, active compounds read low 1.03 | locus YBR009C, strain hhf1, active compounds read low 1.01 | locus YBR021W, strain FUR4, active compounds read low 1.02 | locus YBR023C, strain chs3, active compounds read low 1.02 | locus YBR171W, strain sec66, active compounds read low 1.02 | locus YBR229C, strain ROT2, active compounds read low 1.01 | locus YBR231C, strain swc5, active compounds read low 1.01 | locus YBR279W, strain paf1, active compounds read low 1.01 | locus YCL011C, strain gbp2, active compounds read low 1.01 | locus YCL016C, strain dcc1, active compounds read low 1.04 | locus YCL029C, strain bik1, active compounds read low 0.997 | locus YCL069W, strain vba3, active compounds read low 1.02 | locus YCR088W, strain abp1, active compounds read low 1.02 | locus YDL005C, strain med2, active compounds read low 1.01 | locus YDL035C, strain GPR1, active compounds read low 1.03 | locus YDL040C, strain nat1, active compounds read low 1.02 | locus YDL074C, strain BRE1, active compounds read low 1.01 | locus YDL101C, strain DUN1, active compounds read low 1.01 | locus YDL134C, strain PPH21, active compounds read low 1.02 | locus YDL185W, strain tfp1, active compounds read low 1 | locus YDL192W, strain arf1, active compounds read low 0.994 | locus YDR001C, strain nth1, active compounds read low 1.02 | locus YDR069C, strain doa4, active compounds read low 1.02 | locus YDR101C, strain arx1, active compounds read low 0.999 | locus YDR137W, strain rgp1, active compounds read low 1.02 | locus YDR150W, strain NUM1, active compounds read low 0.999 | locus YDR159W, strain sac3, active compounds read low 1 | locus YDR162C, strain NBP2, active compounds read low 1.03 | locus YDR195W, strain ref2 0.996 | locus YDR297W, strain sur2, active compounds read low 1.03 | locus YDR318W, strain mcm21, active compounds read low 0.996 | locus YDR334W, strain swr1, active compounds read low 1.03 | locus YDR335W, strain msn5, active compounds read low 1.01 | locus YDR363W, strain ESC2, active compounds read low 1.01 | locus YDR388W, active compounds read low 0.985 | locus YDR392W, strain spt3, active compounds read low 1.04 | locus YDR502C, strain sam2, active compounds read low 0.985 | locus YEL003W, strain gim4, active compounds read low 1.03 | locus YEL037C, strain rad23, active compounds read low 1.01 | locus YEL061C, strain CIN8 (second series), active compounds read low 1.03 | locus YEL061C, strain CIN8, active compounds read low 1.01 | locus YER002W, strain NOP16, active compounds read low 0.995 | locus YER015W, strain faa2, active compounds read low 1.02 | locus YER016W, strain bim1, active compounds read low 1.01 | locus YER110C, active compounds read low 0.989 | locus YER111C, strain swi4, active compounds read low 1.03 | locus YER155C, strain BEM2 (second series), active compounds read low 0.996 | locus YER155C, strain BEM2, active compounds read low 1.01 | locus YER167W, strain BCK2, active compounds read low 1.02 | locus YFR010W, strain ubp6, active compounds read low 1 | locus YGL078C, strain dbp3, active compounds read low 0.988 | locus YGL086W, strain mad1, active compounds read low 0.991 | locus YGL167C, strain pmr1, active compounds read low 1.02 | locus YGL173C, strain kem1, active compounds read low 1.02 | locus YGL227W, strain vid30, active compounds read low 1 | locus YGL240W, strain doc1, active compounds read low 1.04 | locus YGL248W, strain PDE1, active compounds read low 1.01 | locus YGL253W, strain hxk2, active compounds read low 1.03 | locus YGR078C, strain PAC10, active compounds read low 1.01 | locus YGR135W, strain pre9, active compounds read low 0.991 | locus YGR229C, strain SMI1, active compounds read low 1.03 | locus YGR252W, strain gcn5, active compounds read low 0.974 | locus YHR013C, strain ard1, active compounds read low 1.02 | locus YHR027C, strain rpn1, active compounds read low 1.03 | locus YHR030C, strain SLT2, active compounds read low 1.02 and 1.08 | locus YHR079C, strain IRE1 (second series), active compounds read low 0.995 | locus YHR079C, strain IRE1, active compounds read low 1.05 | locus YHR094C, strain hxt1, active compounds read low 0.994 | locus YHR129C, strain ARP1, active compounds read low 1.01 | locus YHR142W, strain chs7, active compounds read low 1.06 | locus YHR200W, strain rpn10, active compounds read low 0.994 | locus YIL066C, strain RNR3, active compounds read low 1.03 | locus YIL073C, strain SPO22, active compounds read low 1.02 | locus YIL125W, strain kgd1, active compounds read low 0.991 | locus YIR030C, strain dcg1, active compounds read low 0.992 | locus YJL092W, strain hpr5, active compounds read low 1.02 | locus YJL095W, strain BCK1 (second series), active compounds read low 1 | locus YJL095W, strain BCK1, active compounds read low 0.988 and 1.05 | locus YJL115W, strain asf1, active compounds read low 1.05 | locus YJL129C, strain trk1, active compounds read low 1.03 | locus YJL134W, strain LCB3, active compounds read low 1.01 | locus YJL154C, strain vps35, active compounds read low 1.02 | locus YJL164C, strain tpk1, active compounds read low 1.04 | locus YJL166W, strain qcr8, active compounds read low 1.02 | locus YJL168C, strain set2, active compounds read low 0.993 | locus YJL187C, strain SWE1 (second series), active compounds read low 0.997 | locus YJR043C, strain POL32, active compounds read low 1.04 | locus YJR066W, strain TOR1, active compounds read low 0.998 | locus YJR075W, strain HOC1, active compounds read low 1.01 and 0.99
